Where “and” joins values, the source holds several entries; their conditions need not be identical. Equal values may be shown once. Inconclusive results are not listed. Where a structure was tested more than once in an assay, its records may differ in their call. Calls of active or inactive are those of the source. How the source made its calls: active means hit-call score of the fitted dose curve at least 0.9, where 1 is the maximum; inconclusive means response in the unintended direction; inactive means score below 0.9.

Our source for the outcome and AC50 values is PubChem BioAssay (EPA / NIEHS).

Sequence of Estrogen receptor beta (Homo sapiens) (Q92731 whole entry, looked up, the tested form may be a part): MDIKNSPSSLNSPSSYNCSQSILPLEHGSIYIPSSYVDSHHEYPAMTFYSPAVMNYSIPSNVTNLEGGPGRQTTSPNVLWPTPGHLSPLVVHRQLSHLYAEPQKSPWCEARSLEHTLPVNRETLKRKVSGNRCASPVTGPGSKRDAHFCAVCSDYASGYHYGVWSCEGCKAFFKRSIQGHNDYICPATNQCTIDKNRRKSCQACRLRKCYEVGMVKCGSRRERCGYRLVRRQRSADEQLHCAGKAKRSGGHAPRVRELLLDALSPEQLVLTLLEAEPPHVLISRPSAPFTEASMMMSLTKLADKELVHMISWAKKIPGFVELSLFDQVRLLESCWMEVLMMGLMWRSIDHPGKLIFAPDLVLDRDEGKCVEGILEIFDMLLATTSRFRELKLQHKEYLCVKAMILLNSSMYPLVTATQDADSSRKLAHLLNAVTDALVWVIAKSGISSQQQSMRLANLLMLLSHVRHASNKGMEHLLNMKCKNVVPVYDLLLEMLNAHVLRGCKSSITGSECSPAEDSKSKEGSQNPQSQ
Sequence of Norway rat Vesicular Monoamine Transporter (VMAT2), neurotransmitter transporter, Slc18a2 (gene 25549) (Q01827 whole entry, looked up): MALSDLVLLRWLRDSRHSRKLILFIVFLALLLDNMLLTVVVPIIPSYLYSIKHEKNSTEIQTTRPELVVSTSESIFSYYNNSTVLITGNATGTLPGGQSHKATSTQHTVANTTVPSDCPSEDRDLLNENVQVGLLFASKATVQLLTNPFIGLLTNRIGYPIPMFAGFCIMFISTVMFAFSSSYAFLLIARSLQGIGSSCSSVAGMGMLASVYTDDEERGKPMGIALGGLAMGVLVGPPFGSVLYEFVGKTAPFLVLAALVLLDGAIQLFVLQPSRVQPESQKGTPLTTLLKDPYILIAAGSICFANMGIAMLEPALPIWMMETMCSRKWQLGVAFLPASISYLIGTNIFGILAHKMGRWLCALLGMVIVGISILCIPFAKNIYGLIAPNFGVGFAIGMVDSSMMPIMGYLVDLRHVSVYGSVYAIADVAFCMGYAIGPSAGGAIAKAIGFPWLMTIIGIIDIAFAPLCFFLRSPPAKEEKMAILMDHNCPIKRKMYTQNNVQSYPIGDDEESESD
Sequence of human Norepinephrine Transporter (NET), SLC6A2 (gene 6530) (P23975 whole entry, looked up): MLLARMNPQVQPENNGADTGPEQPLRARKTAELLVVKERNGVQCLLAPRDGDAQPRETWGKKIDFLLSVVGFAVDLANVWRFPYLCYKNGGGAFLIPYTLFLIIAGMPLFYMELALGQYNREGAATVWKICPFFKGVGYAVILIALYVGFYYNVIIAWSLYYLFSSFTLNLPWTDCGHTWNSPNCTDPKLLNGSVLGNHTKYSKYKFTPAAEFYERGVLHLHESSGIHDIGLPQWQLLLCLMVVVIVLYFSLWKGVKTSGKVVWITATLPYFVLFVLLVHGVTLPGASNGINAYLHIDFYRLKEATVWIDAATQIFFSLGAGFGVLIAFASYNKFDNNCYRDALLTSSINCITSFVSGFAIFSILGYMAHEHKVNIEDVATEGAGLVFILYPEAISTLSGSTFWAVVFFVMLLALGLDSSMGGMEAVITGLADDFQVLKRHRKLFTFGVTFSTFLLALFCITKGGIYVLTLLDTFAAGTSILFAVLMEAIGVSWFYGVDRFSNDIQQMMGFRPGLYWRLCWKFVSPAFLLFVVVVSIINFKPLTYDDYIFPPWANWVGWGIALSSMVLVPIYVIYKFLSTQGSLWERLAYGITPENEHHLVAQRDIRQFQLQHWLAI
Sequence of human Dopamine Transporter (DAT), SLC6A3 (gene 6531) (Q01959 whole entry, looked up): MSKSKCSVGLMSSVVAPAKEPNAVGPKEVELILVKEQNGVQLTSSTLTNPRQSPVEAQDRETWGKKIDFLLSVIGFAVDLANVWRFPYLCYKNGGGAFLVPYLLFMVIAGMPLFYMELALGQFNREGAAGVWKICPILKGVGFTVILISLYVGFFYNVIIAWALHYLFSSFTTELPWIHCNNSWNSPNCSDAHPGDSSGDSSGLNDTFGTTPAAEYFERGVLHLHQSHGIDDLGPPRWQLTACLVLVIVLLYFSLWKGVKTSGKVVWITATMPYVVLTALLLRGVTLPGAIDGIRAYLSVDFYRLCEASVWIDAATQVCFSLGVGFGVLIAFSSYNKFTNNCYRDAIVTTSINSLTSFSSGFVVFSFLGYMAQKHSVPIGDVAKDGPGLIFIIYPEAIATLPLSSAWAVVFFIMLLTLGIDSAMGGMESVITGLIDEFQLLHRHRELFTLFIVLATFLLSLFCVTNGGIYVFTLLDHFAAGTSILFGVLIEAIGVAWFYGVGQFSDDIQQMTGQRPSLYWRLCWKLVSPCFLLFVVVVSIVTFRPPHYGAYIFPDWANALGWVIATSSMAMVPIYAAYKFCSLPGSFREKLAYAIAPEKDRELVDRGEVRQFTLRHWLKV

The first assay concerns rat Norepinephrine Transporter (NET), gene 83511. Kind of assay: NVS_TR_rNET: NovaScreen (NVS) Transporter Assay for rat Norepinephrine Transporter (NET) (AID 2283373). The method, boiled down:
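Competitive radioligand displacement at the rat NET using forebrain membrane preparations, 1 h incubation, filter-based scintillation readout. Primary testing in duplicate at a single 25 uM concentration; confirmed actives retested across concentrations.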
As for `CC(C)(C)c1ccc(O)cc1`, the result was inactive.

Take `CCC(C)(C)c1ccc(O)cc1`: the call was inactive.

The term AC50 denotes the concentration at which the activity in the assay is half-maximal. For the molecule `Nc1ccc2ccccc2c1`, the AC50 was 14.9 µM (active).

The next assay has as its target human Dopamine Transporter (DAT), SLC6A3 (gene 6531) (UniProt Q01959). Kind of assay: NVS_TR_hDAT: NovaScreen (NVS) Transporter Assay for human Dopamine Transporter (DAT) (AID 2283374).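 Further: activity means loss of bound radioligand signal relative to DMSO.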 The method, boiled down:
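hDAT membranes + tritiated/iodinated radioligand, competitive displacement; 1 h; filter scintillation readout. Single conc 25 uM (duplicate), then conc-response for actives. DMSO = negative control.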
On to `Cc1cc(C)c(C(=O)P(=O)(c2ccccc2)c2ccccc2)c(C)c1`, for which the AC50 is 13.6 µM (active).

As to `CCC(C)(C)c1ccc(O)cc1`, the AC50 was 10 µM (active).

Regarding `CCCCCCCc1ccc(O)cc1`, the concentration at half-maximal activity (AC50) is 6.26 µM (active).

`Nc1ccc2ccccc2c1`: the AC50 is 12.9 µM (active).

`CC(C)Nc1ccc(Nc2ccccc2)cc1`: the AC50 was 1.69 µM (active).

Turning to `O=P(Oc1ccccc1)(Oc1ccccc1)Oc1ccccc1`, the AC50 was 11.3 µM (active).

Turning to `CC(C)(C)c1ccccc1OP(=O)(Oc1ccccc1)Oc1ccccc1`, the AC50 was 9.69 µM (active).

As for `c1ccc(OP(Oc2ccccc2)Oc2ccccc2)cc1`, the call was inactive.

In the case of `CC(=O)c1ccc(-c2ccccc2)cc1`, the AC50 is 10.9 µM (active).

Turning to `O=[N+]([O-])c1ccc(Cl)c(Cl)c1`, the outcome was inactive.

As to `CSC(C)(C)C=NO`, the result was inactive.

Take `O=c1ssc(Cl)c1Cl`: the AC50 was 14.5 µM (active).

For the molecule `Clc1ccc(Oc2ccccc2)cc1`, the result was inactive.

A further assay has as its target Norway rat Vesicular Monoamine Transporter (VMAT2), neurotransmitter transporter, Slc18a2 (gene 25549) (UniProt Q01827). Nature of the assay: NVS_TR_rVMAT2: NovaScreen (NVS) Transporter Assay for Norway rat Vesicular Monoamine Transporter (VMAT2), neurotransmitter transporter (AID 2283376).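 Further: actives lower the bound radioligand signal below the DMSO level.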 The method, then: NVS_TR_rVMAT2 is a biochemical, single-readout assay that uses extracted gene-proteins from Rat forebrain in a tissue-based cell-free assay. Measurements were taken 1 hour after chemical dosing in a 96-well plate.NVS_TR_rVMAT2 is one of one assay component(s) measured or calculated from the NVS_TR_rVMAT2 assay. It is designed to make measurements of radioligand binding, a form of binding reporter, as detected with scintillation counting signals by Filter-based radiodetection technology.Data from the assay component NVS_TR_rVMAT2 was analyzed into 1 assay endpoint. This assay endpoint, NVS_TR_rVMAT2, was analyzed in the positive analysis fitting direction relative to DMSO as the negative control and baseline of activity. Using a type of binding reporter, loss-of-signal activity can be used to understand changes in the binding as they relate to the gene Slc18a2. Furthermore, this assay endpoint can be referred to as a primary readout, because the performed assay has only produced 1 assay endpoint. To generalize the intended target to other relatable targets, this assay endpoint is annotated to the transporter intended target family, where the subfamily is vesicular transporter.
Binding assays used specific radioligands (tritiated, iodinated) with non-radioactive competitive displacement ligands in agonist or antagonist protocols (as indicated) and various reference compounds and inhibitors to titrate specific binding to receptors and transporters. Most enzyme assays (CYPs, kinases, phosphatases, proteases, HDACs) used recombinant protein and specific substrates (fluorescence mostly, some colorimetric and radioactive) and inhibitors, followed by a biochemical separation of substrate and product. All assays for the biochemical HTS were initially run in duplicate at a single concentration (10 uM for CYP450 assays and 25 uM for all others). […] Each assay was run with positive and negative controls, and concurrent controls on every plate. The follow-up (secondary) screen tested active chemical-pairs in concentration series, as well as a few additional assays not tested in the primary screen, some selected negative inactives, and several cases re-run in the concentration series for confirmatory purposes.
With `N#C/C=C/c1ccccc1`, the molecule was called inactive.

Consider `Cn1[nH]nnc1=S`, for which the molecule was called inactive.

`O=C(O)C(Cl)Cl`: the outcome was inactive.

In the case of `CC1(C)CN=C(NN=C(/C=C/c2ccc(C(F)(F)F)cc2)/C=C/c2ccc(C(F)(F)F)cc2)NC1`, the AC50 is 0.109 µM (active).

Regarding `Oc1ccc(I)cc1`, the molecule was called inactive.

As to `CC(Cc1ccc(OCC(=O)O)cc1)NCC(O)c1csc(C(F)(F)F)n1` (stereo not given), the molecule was called inactive.

In the case of `OCC1CO1` (stereo not given), the result was inactive.

As to `O=P(OCC(Br)CBr)(OCC(Br)CBr)OCC(Br)CBr` (stereo not given), the molecule was called inactive.

The target in the next assay is human Norepinephrine Transporter (NET), SLC6A2 (gene 6530) (UniProt P23975). Kind of assay: NVS_TR_hNET: NovaScreen (NVS) Transporter Assay for human Norepinephrine Transporter (NET) (AID 2283377).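 Further: cell-free membrane protein extracted from CHO cells expressing human NET.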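 On AC50: displacement of radioligand from human NET seen as loss of scintillation signal.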 The method, boiled down:
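CHO cell extracts expressing the transporter; tritiated or iodinated tracer displaced competitively; filtration plus scintillation readout at 1 h. Single-point duplicates at 25 uM, concentration series for follow-up; activity = signal drop relative to DMSO.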
For the molecule `Oc1ccccc1Br`, the outcome was inactive.

Take `Cc1cc(C)c(C(=O)P(=O)(c2ccccc2)c2ccccc2)c(C)c1`: the molecule was classed as inactive.

With `CCC(C)(C)c1ccc(O)cc1`, the AC50 was 16.1 µM (active).

`Nc1ccc2ccccc2c1`: the AC50 was 5.64 µM (active).

Consider `c1ccc2c(c1)Nc1ccccc1S2`, for which the AC50 was 6.58 µM (active).

Take `CCC1(c2ccccc2)C(=O)N=C(O)NC1=O` (stereo not given): the molecule was classed as inactive.

For `CC(C)Nc1ccc(Nc2ccccc2)cc1`, the AC50 is 2.93 µM (active).

With `N#Cc1c(-c2ccc(Cl)cc2)[nH]c(C(F)(F)F)c1Br`, the AC50 was 16.4 µM (active).

On to `CC1(C)CN=C(NN=C(/C=C/c2ccc(C(F)(F)F)cc2)/C=C/c2ccc(C(F)(F)F)cc2)NC1`, for which the AC50 is 1.6 µM (active).

As for `Cc1ccc2c(c1N)C(=O)c1ccccc1C2=O`, the AC50 was 12.2 µM (active).

With `Oc1ccc(I)cc1`, the half-maximal activity concentration (AC50) is 19.8 µM (active).

With `O=[N+]([O-])c1ccc(Cl)c(Cl)c1`, the outcome was inactive.

Turning to `O=c1ssc(Cl)c1Cl`, the AC50 is 18.3 µM (active).

The target in the next assay is mouse Estrogen Receptor alpha (Era), Esr1 (gene 13982) (UniProt P19785). Nature of the assay: NVS_NR_mERa: NovaScreen (NVS) Nuclear Receptor Binding Assay for mouse Estrogen Receptor alpha (Era) (AID 2283378).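 Further: hit means loss of bound radioligand signal relative to DMSO.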 The method, boiled down: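 Cell-free radioligand competitive displacement binding, read by filter-based scintillation counting 18 h after dosing. Primary screen run in duplicate at 25 uM, actives retested in concentration series; loss of signal versus DMSO.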
Sequence of mouse Estrogen Receptor alpha (Era), Esr1 (gene 13982) (P19785 whole entry, looked up): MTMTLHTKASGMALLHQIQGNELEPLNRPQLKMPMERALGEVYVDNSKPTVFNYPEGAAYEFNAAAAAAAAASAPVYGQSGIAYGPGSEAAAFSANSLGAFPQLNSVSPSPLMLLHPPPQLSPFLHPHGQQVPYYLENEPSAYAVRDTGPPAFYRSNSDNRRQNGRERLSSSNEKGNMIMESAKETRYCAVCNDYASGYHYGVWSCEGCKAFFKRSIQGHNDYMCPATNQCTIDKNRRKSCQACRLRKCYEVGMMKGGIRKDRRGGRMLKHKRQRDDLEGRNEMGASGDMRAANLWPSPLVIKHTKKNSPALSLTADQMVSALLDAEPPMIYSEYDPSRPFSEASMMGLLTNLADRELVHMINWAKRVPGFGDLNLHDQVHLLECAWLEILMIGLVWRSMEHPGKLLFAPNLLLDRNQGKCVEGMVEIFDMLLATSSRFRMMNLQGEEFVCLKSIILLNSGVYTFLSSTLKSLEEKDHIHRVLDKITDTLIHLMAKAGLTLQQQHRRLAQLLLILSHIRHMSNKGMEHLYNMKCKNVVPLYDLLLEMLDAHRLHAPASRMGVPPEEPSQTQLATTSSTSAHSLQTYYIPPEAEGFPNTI
For the molecule `CO/N=C(/C(=O)OC)c1ccccc1COc1ccccc1C`, the call was inactive.

On to `CCNc1nc(Cl)nc(NC(C)(C)C)n1`, for which the call was inactive.

Regarding `CCC(C)(C)c1ccc(O)cc1`, the AC50 was 25 µM (active).

For `CCCCCCCc1ccc(O)cc1`, the AC50 was 4.96 µM (active) and 14.5 µM (active); the result was inactive.

Consider `ClC(Cl)(Cl)c1ccccc1`, for which the molecule was called inactive.

Take `CCCCN(CC)C(=O)SCCC`: the outcome was inactive.

Regarding `O=S(=O)(c1ccc(O)cc1)c1ccc(O)cc1`, the result was inactive.

For `CCCCN(CCCC)SN(C)C(=O)Oc1cccc2c1OC(C)(C)C2`, the outcome was inactive.

With `ClC1=C(Cl)C2(Cl)C3C(Cl)C(Cl)CC3C1(Cl)C2(Cl)Cl` (stereo not given), the molecule was called inactive.

Consider `c1nc[nH]n1`, for which the call was inactive.

With `c1ccc(OP(Oc2ccccc2)Oc2ccccc2)cc1`, the molecule was classed as inactive.

For `O=P1(N(CCCl)CCCl)NCCCO1` (stereo not given), the outcome was inactive.

The target in a further assay is Agonist Androgen Response Element (ARE), AR (gene 367) (UniProt P10275). Kind of assay: OT_AR_ARELUC_AG_1440: Odyssey Thera (OT) 24-hour CHO-K1 Luciferase Assay for Agonist Androgen Response Element (ARE) (AID 2283379). An outline of the steps: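 Gain-of-signal reporter endpoint: cells (CHO-K1, hamster) are treated 24 h, luciferin/ATP reagent added, and luminescence compared with DMSO baseline.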
Sequence of Agonist Androgen Response Element (ARE), AR (gene 367) (P10275 whole entry, looked up): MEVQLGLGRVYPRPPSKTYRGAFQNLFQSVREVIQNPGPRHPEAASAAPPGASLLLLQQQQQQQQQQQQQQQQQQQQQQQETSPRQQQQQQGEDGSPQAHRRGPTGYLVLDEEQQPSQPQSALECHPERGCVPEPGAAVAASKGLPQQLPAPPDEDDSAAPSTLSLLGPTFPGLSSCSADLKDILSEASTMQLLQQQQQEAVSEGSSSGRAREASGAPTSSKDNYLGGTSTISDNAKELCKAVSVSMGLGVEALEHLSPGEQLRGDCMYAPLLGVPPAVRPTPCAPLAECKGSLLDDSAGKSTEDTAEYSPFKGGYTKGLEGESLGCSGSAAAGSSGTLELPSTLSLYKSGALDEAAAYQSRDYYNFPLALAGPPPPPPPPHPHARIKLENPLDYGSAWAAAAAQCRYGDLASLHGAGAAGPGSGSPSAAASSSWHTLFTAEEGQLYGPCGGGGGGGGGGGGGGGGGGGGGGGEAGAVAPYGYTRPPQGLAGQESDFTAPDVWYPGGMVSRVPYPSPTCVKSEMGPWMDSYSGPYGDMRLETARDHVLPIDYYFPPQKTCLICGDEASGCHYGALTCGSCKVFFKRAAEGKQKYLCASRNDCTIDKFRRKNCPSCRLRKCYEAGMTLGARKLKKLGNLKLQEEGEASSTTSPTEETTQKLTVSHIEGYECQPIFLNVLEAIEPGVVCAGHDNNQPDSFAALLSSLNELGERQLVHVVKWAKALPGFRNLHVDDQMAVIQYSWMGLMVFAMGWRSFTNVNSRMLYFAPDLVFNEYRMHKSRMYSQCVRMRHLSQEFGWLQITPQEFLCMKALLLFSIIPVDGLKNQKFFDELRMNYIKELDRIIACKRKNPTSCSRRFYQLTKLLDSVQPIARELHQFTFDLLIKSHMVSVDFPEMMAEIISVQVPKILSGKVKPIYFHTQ
In the case of `CO/N=C(/C(=O)OC)c1ccccc1COc1ccccc1C`, the outcome was inactive.

Take `CCNc1nc(Cl)nc(NC(C)(C)C)n1`: the molecule was called inactive.

As to `CCCCCCCc1ccc(O)cc1`, the result was inactive.

In the case of `CCCCN(CC)C(=O)SCCC`, the molecule was classed as inactive.

`ClC1=C(Cl)C2(Cl)C3C(Cl)C(Cl)CC3C1(Cl)C2(Cl)Cl` (stereo not given): the outcome was inactive.

As to `CC1(C)CN=C(NN=C(/C=C/c2ccc(C(F)(F)F)cc2)/C=C/c2ccc(C(F)(F)F)cc2)NC1`, the molecule was classed as inactive.

Take `O=P(OCC(Br)CBr)(OCC(Br)CBr)OCC(Br)CBr` (stereo not given): the molecule was classed as inactive.

Another assay concerns the target Estrogen receptor beta (Homo sapiens) (UniProt Q92731). Nature of the assay: OT_ER_ERbERb_1440: Odyssey Thera (OT) 24-hour HEK293T Protein-Complementation Assay for Estrogen Receptor-beta/-beta Homodimer (AID 2283380).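 Further: scored as signal increase over DMSO baseline for both agonists and antagonists.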 The method, boiled down: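 HEK293T cells stably expressing ER beta LBD (aa 310-547) homodimer fragment-complementation reporter, dosed 24 h. Cells formaldehyde-fixed, Draq5-stained; gain in nuclear (agonist) or nuclear plus cytoplasmic (antagonist) fluorescence versus DMSO read by laser scanning cytometry.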
Turning to `CCNc1nc(Cl)nc(NC(C)(C)C)n1`, the call was inactive.

Consider `CCC(C)(C)c1ccc(O)cc1`, for which the AC50 is 4.88 µM (active).

Take `CCCCCCCc1ccc(O)cc1`: the half-maximal activity concentration (AC50) was 12.7 µM (active) and 12.5 µM (active) and 12.6 µM (active); the outcome was inactive.

`Nc1ccc2ccccc2c1`: the call was inactive.

`c1ccc2c(c1)Nc1ccccc1S2`: the outcome was inactive.

Take `ClC(Cl)(Cl)c1ccccc1`: the result was inactive.

For `CCCCN(CC)C(=O)SCCC`, the result was inactive.

Turning to `O=S(=O)(c1ccc(O)cc1)c1ccc(O)cc1`, the AC50 was 39.5 µM (active).

Consider `CCC1(c2ccccc2)C(=O)N=C(O)NC1=O` (stereo not given), for which the molecule was called inactive.

`CCCCN(CCCC)SN(C)C(=O)Oc1cccc2c1OC(C)(C)C2`: the molecule was called inactive.

As for `ClC1=C(Cl)C2(Cl)C3C(Cl)C(Cl)CC3C1(Cl)C2(Cl)Cl` (stereo not given), the call was inactive.

As for `c1nc[nH]n1`, the molecule was called inactive.

Take `CC1(C)CN=C(NN=C(/C=C/c2ccc(C(F)(F)F)cc2)/C=C/c2ccc(C(F)(F)F)cc2)NC1`: the outcome was inactive.

Regarding `CC(Cc1ccc(OCC(=O)O)cc1)NCC(O)c1csc(C(F)(F)F)n1` (stereo not given), the outcome was inactive.

Consider `c1ccc(OP(Oc2ccccc2)Oc2ccccc2)cc1`, for which the molecule was called inactive.

As for `O=P(OCC(Br)CBr)(OCC(Br)CBr)OCC(Br)CBr` (stereo not given), the molecule was classed as inactive.

For the molecule `O=P1(N(CCCl)CCCl)NCCCO1` (stereo not given), the outcome was inactive.
